Pf growth 96h – P. falciparum growth inhibition at 96 hours. P. falciparum luciferase reporter growth, 96 h. Potency, µM (series often up to 28.7 µM), hits mostly inhibitors. 320,000 compounds, 6.9% hits
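Parasite growth measured via integrated firefly luciferase reporter in P. falciparum. Infected erythrocytes at 2% hematocrit, 0.05% parasitemia final were treated 96 hours at 37 C under 5% CO2, and luminescence was read.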
MARV entry inh – Marburg virus entry inhibition. Marburg virus pseudotyped entry inhibition, cell reporter. Potency, µM (highest dose often 37.8 µM), actives largely listed as inhibitors. 300,000 compounds, 1.8% hits; calls by dose curve; tested in HEK293 cells
HCMV antiviral – blocks human cytomegalovirus replication | HFF cells, HCMV-luciferase reporter, 72 h; stronger effect = lower value | activity change, negative = inhibition, % at 57.5 µM | 410,000 compounds, 4.5% hits | AID 1259415; in the data active = activity change below about -60%; inconclusive = no clear call, values can overlap the other calls; inactive = above about -39%
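Steps: HFFs plated, 16 h 37C; compounds added; HCMV-luciferase added to MOI 1 PFU/cell; 72 h 37C; OneGlo reagent, 5 min room temperature; luminescence read, normalized to controls.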
HCV inh – inhibitors of hepatitis C virus infection. Huh7.5.1 HCVcc-Cre infection, luciferase reporter, 44 h. Potency, µM (titrated, usually from 41.8 µM), usual class: inhibitors. 340,000 compounds, 3.4% hits. AID 651820
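Cells (1,000/well) were plated 4 h before compound, then infected with HCVcc-Cre virus (~0.5 moi). After 44 h further culture, infection was read as luciferase luminescence following a 15 min substrate incubation at room temperature.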
Lassa entry inh – inhibitors of Lassa virus binding or cell entry. AID 540256. 300,000 compounds, 1.2% hits. Lassa virus pseudotype entry inhibition, cell reporter. Potency, µM (titrated, usually from 37.9 µM), usual class: inhibitors; calls by dose curve; tested in HEK293 cells; also: nearly all actives have a fitted effect of over 50% in size
Pf growth 48h – P. falciparum growth inhibition at 48 hours (one generation). P. falciparum luciferase growth in erythrocytes, 48 h. 310,000 compounds, 5.9% hits. Potency, µM (titrated, usually from 28.7 µM), most hits filed as inhibitors
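A one-generation exposure of luciferase-tagged malaria parasites in RPMI 1640/Albumax erythrocyte culture, 37 C and 5% CO2. Inhibition is inferred from decreased luminescence after adding detection reagent.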
Hits are given with their value; - = inactive; ? = inconclusive; . = not tested or not shown; ! = repeats disagree; [ ] = dose if it differs, or a comment. A selection: hits, their analogues and other compounds. The true share with any hit is near 14%. Unless noted, calls follow the shape of the dose curve; as a rule, active = well fitted inhibition curve with a large enough effect; inconclusive = small, poorly fitted or top-dose-only effect, or another doubt; inactive = no such curve, though single readings can be large or run the other way.

SMILES	Pf growth 96h	MARV entry inh	HCMV antiviral	HCV inh	Lassa entry inh	Pf growth 48h
CCOc1ccc(CCNC(=O)Cn2c(-c3nonc3N)nc3ccccc32)cc1OCC	?	-	-	14µM	-	?
COCCCNc1nc(SCc2ccccc2)nc2sc3c(c12)CCC3	?	-	?	?	-	?
Cc1[nH]c2ccccc2c1C1(O)C(=O)N(Cc2ccccc2Cl)c2ccccc21 (stereo not drawn)	.	-	?	.	?	.
Cc1ccc(CN(Cc2ccco2)C(=O)c2oc3c(C)c(C)ccc3c2C)cc1	.	?	-	.	?	.
CCC1=NN(C(=O)c2ccccc2O)C(O)(c2ccccc2)C1 (stereo not drawn)	?	.	-76	?	.	-
Nc1nc(Cl)cc(-c2ccccc2)n1	-	?	-	-	-	-
CCS(=O)(=O)N1CC(=O)N(c2cc(C)ccc2C)C(C)(C(=O)NC2CCCCC2)C1 (stereo not drawn)	.	.	-	.	-	.
COc1ccc(N(C)C(=O)C2CCN(S(=O)(=O)c3cccc4nonc34)CC2)c(OC)c1	9.3µM	?	-61	-	?	?
Cc1nc2c(C(=O)NCCCN(CC(C)C)CC(C)C)cnn2c(C)c1Cc1c(F)cccc1Cl	.	.	?	.	-	.
Cc1c(Cl)ccc2c(C(O)CBr)cc(-c3ccccc3)nc12 (stereo not drawn)	.	?	-	10µM	?	.
C=CCN1C(c2ccc(OCC)cc2)=CS/C1=C(\C#N)c1nnc2n1CCCCC2	.	?	-60.2	?	?	?
Cc1ccc2c(c1)c1c(c(=O)n(-c3ccccc3C)c(=O)n1CC(=O)NCc1ccccc1)n2C	.	.	?	.	-	.
C/C(=N\N1CCN(Cc2ccc(Cl)cc2)CC1)c1ccc([N+](=O)[O-])cc1	-	?	-	11µM	-	-
Cc1nn(CC(=O)NCc2ccccc2Br)c(=O)c2cc3occc3n12	.	-	-	.	.	.
CC(=O)c1cccc(CN2CCC(C(=O)Nc3cccc(-c4ccn[nH]4)c3)CC2)c1	-	?	?	6.3µM	-	?
CCC(C(=O)NCC1CCCO1)N(Cc1ccc(F)cc1)C(=O)CNS(=O)(=O)c1ccccc1 (stereo not drawn)	?	-	-71	-	-	-
CCCCCc1ccc(-c2cn(CCCOCc3ccccc3)nn2)cc1	-	.	-	-	.	-
Cc1ccc(C)n1CCN1CCN(C(=O)CSc2nc3ccccc3nc2N2CCOCC2)CC1	-	-	-	-	-	12µM
CCCCCCCOc1ccc(-c2ccc(C#N)cn2)cc1	6.6µM	-	-	-	-	-
O=C(CCN1CCOCC1)NNC(=O)Nc1cccc(C(F)(F)F)c1	10µM	?	.	-	-	-
Cc1ccc2c(c1)c1c(c(=O)n(-c3ccccc3C)c(=O)n1Cc1ccccc1F)n2C	.	.	-	.	?	.
O=C(Nc1ccc(F)cc1F)c1ccc2nc(N3CCOCC3)sc2c1	11.7µM	.	-	12.6µM	.	-
CCn1nc(C)c(/C=C2\CCCC3=C2OC(N)=C(C#N)C3c2c(C)nn(CC)c2C)c1C (stereo not drawn)	-	.	.	.	.	10.4µM
Cc1n[nH]c(=S)n1Cc1ccccc1	-	.	-82.2	-	.	-
Cc1ccc(-c2nc(CS(=O)CC(=O)NCc3ccc(Cl)cc3)c(C)o2)cc1 (stereo not drawn)	-	.	-	11.2µM	.	.
SMILES	Pf growth 96h	MARV entry inh	HCMV antiviral	HCV inh	Lassa entry inh	Pf growth 48h
CC(NC(=O)C1CCN(S(=O)(=O)c2cccc3cccnc23)CC1)c1ccccc1 (stereo not drawn)	-	.	-	-	.	-
Cc1ccc(C)c(NC(=O)CN(C)C(=O)c2cccc(S(=O)(=O)N3CCN(Cc4ccccc4)CC3)c2)c1	?	?	?	5.62µM	?	?
Cc1ccc2cccc(NC(=O)c3ccc(-c4cc(Cl)ccc4Cl)o3)c2n1	.	-	-	.	-	.
O=C(COc1ccc(Br)cc1Cl)NC(=O)NC1CCCC1	-	.	-	-	.	-
NC(=O)N=Nc1c2[nH]c3ccccc3nc-2c2ccccc12	?	?	-98.8	?	?	?
CC(=O)Nc1ccc(C(=O)OCC(=O)NCc2ccccc2)cc1	-[5.75 µM]	?	-	-	?	-
CCc1ccccc1NS(=O)(=O)c1cc2c3c(c1)CCN3C(=O)CC2	-	-	-	?	-	-
CCOc1ccc(-c2cc(C(=O)Oc3ccc(C#N)cc3)no2)cc1	.	-	-	.	-	.
CCCC(=O)N1CC2(C1)CN(C(=O)CN1CCOCC1)[C@H](CO)c1c2c2ccc(OC)cc2n1C	.	.	-	.	.	.
CCOc1ccc(S(=O)(=O)c2cc3cccc(OCC)c3oc2=O)cc1	.	-	-	.	-	.
Cc1ccc(Cn2c(SCc3ccc(C(=O)NC4CCCC4)cc3)nc3ccncc32)cc1	.	-	-74	.	-	.
O=C1NC2(CCCCC2)C(=O)N1Cc1cccc(C(F)(F)F)c1	?	-	-103	-	-	-
CCOC(=O)N1CCc2c(sc3nc4n(c(=O)c23)N=C(c2ccc(OC)cc2)CS4)C1	?	-	-	-	-	0.465µM
CCOc1ccc(-c2nc(S(=O)(=O)c3ccccc3)c(NCc3cccnc3)o2)cc1	.	-	-	?	-	13µM
CCc1ccccc1NC(=O)Cn1c(-c2nonc2N)nc2ccccc21	.	-	-	.	-	.
O=S(=O)(c1ccccc1)c1nc(-c2ccc(F)cc2)oc1N1CCCCCC1	.	?	-	.	-	.
CCC(=O)Nc1cccc(C(=O)/C=C/c2cc(Br)ccc2OC)c1	.	?	-104.0	11.2µM	11.2µM	?
O=C(N/N=C/c1cccnc1)C1CC1(c1ccccc1)c1ccccc1 (stereo not drawn)	-	?	-67	?	-	?
Cc1cccc(NC(=O)C2CCC(CNS(=O)(=O)c3ccc4c(c3)CCCC(=O)N4)CC2)c1C (stereo not drawn)	.	.	-	.	-	.
CCCCCCCCCCCC(=O)OCC(O)C1OCC(O)C1O (stereo not drawn)	-	.	.	.	.	-
O=c1c2cn[nH]c2nc(SCc2cc(=O)n3cc(Br)ccc3n2)n1-c1ccc(Br)cc1	-	?	-72.5	?	-	11.7µM
CC[C@@H]1CC=C[C@H]2[C@H]1C(=O)N(Cc1ccccc1)[C@H]2c1ccc2ccccc2c1	?	.	.	.	.	13µM
C[C@@H]1O[C@@H](O[C@H]2C[C@@H](O)[C@]3(CO)[C@@H]4C(CC[C@]3(O)C2)[C@@]2(O)CC[C@H](C3=CC(=O)OC3)[C@@]2(C)C[C@H]4O)[C@H](O)[C@H](O)[C@H]1O (stereo partly drawn)	.	0.032µM	.	.	.	.
CCC1=NN(C(=O)c2ccc(Cl)cc2)C(O)(c2ccc(C)cc2)C1 (stereo not drawn)	-	-	-	?	-	-
COc1ccc(Cc2c(O)nc(SCC(=O)c3ccc(OC)cc3)[nH]c2=O)cc1	-[1.15 µM]	?	?	-	?	-
COc1ccccc1NC(=O)c1ncn(-c2ccccc2)n1	.	?	-	.	?	.
C/C(=N/NC(=O)c1cc(O)c(O)c(O)c1)c1ccc([N+](=O)[O-])cc1	-	.	-	-	.	9.3µM
Cn1cccc1/C=C1\C(=O)NC(=O)N(Cc2ccccc2)C1=O	-	-	-65	-	-	-

Bioassay records (PubChem BioAssay)
